The text below walks through data of PubChem BioAssay (NCATS).

Records with an inconclusive call do not appear. Activity calls are given as the source filed them. The call rests on the fitted dose curve; in most records, active means well fitted inhibition curve with a large enough effect; inconclusive means small, poorly fitted or top-dose-only effect; inactive means flat fitted curve, though single readings scatter.
Potency means the concentration at half of the fitted maximal effect.

The nature of one assay: BET inhibitor-based combinations targeting novel dependencies in MECOM-rearranged (r) AML: AML-191 cell line (AID 2202236; further: nearly all actives have a fitted effect of over 35% in size;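 on viability (% of control): plate controls were vehicle wells for no effect and wells without cells for full effect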). To be noted: AML-191 viability, CellTiter-Glo luminescence, 48 h; series mostly up to 46 µM; viability (% of control): at the top concentration. A digest of the protocol: (§1)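 500 cells/well; 11-pt dose curve; 48 h, standard incubator; CellTiter-Glo luminescence after 15 min RT; DMSO/empty-well normalization; AUC plus Z-AUC (mean-centered within each line).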
For `CN(C)CCOc1ccc(-c2nc(-c3ccc4c(c3)CC/C4=N\O)c(-c3ccncc3)[nH]2)cc1`, the Potency is 16.6 µM (active).
Consider `Nc1nc(Nc2ccc3c(c2)CC[C@@H](N2CCCC2)CC3)nn1-c1cc2c(nn1)-c1ccccc1CCC2`, for which the Potency was 18.6 µM (active).
With `OC1CCC(Oc2cccc3cnc(Nc4ccc5nc[nH]c5c4)nc23)CC1` (configuration not stated), the Potency is 0.833 µM (active).
With `O=C(NC[C@H](O)CO)c1ccncc1Nc1ccc(I)cc1F`, the Potency was 0.525 µM (active).
Same read-out and setting: under `C=CCN(/C=C1\C(=O)O[C@@H](COC)[C@]2(C)C1=C(O)C(=O)C1=C2[C@@H](OC(C)=O)C[C@]2(C)C(=O)CC[C@H]12)CC=C` stands 20.9 µM (active).
Turning to `CC(C)n1c(=O)cc(N[C@@H](C)c2ccccc2)[nH]c1=O`, the “viability (% of control)” value is 88.7% (inactive).
`CCN(C(=O)c1c(O)c2c(Cl)cccc2n(C)c1=O)c1ccccc1`: the Potency was 9.34 µM (active).
As for `C=C[C@@H]1CN2CCC1C[C@H]2[C@H](O)c1ccnc2ccc(OC)cc12` (some centres not stated), the “viability (% of control)” value was 88% (inactive).
Turning to `COC(=O)Nc1nc2ccc(S(=O)c3ccccc3)cc2[nH]1` (configuration not stated), the Potency is 6.61 µM (active).
Regarding `CC(=O)Nc1ccc(O)cc1`, the “viability (% of control)” value was 99% (inactive).
For the compound `CN1C/C=C/CCOc2cccc(c2)-c2ccnc(n2)Nc2cccc(c2)C1`, the Potency was 0.296 µM (active).
Still for that read-out and setting: the value for `CN1CCN(Cc2ccc(Nc3ncc(Cl)c(Nc4ccccc4S(=O)(=O)N(C)C)n3)cc2)CC1` was 0.152 µM (active); that for `CCC(=O)N1CCOc2c(cc(-c3cc(OC)cc(OC)c3)cc2C(=O)N[C@H]2CCCN(C)C2)C1` was 14.8 µM (active).
As to `CN1CCCN(C(=O)c2cccc(-c3ccc(/C=C4/C(=O)Nc5ccc(Cl)cc54)o3)c2)CC1`, the Potency is 2.95 µM (active).
Consider `O=C(Nc1ncc(SCCN2CCCC2)s1)[C@]1(c2ccc(S(=O)(=O)C3CC3)cc2)C[C@H]1C1CCCCC1`, for which the Potency is 18.6 µM (active).
For `C[C@@H]1Cc2c([nH]c3ccccc23)[C@@H](c2c(F)cc(/C=C/C(=O)O)cc2F)N1CC(C)(C)F`, the “viability (% of control)” value was 97.4% (inactive).
For `Cc1cc2cc(Oc3ccnc(Nc4cccc(CS(=O)(=O)NCCN(C)C)c4)n3)ccc2[nH]1`, the Potency was 18.6 µM (active).
For the compound `CNc1nc(-c2ccc3c(N)n[nH]c3c2)cc(N2C[C@@H](C(=O)NC3CCCCC3)CC[C@H]2C)n1`, the Potency was 23.5 µM (active).
In the case of `Cc1ccc(-n2nc(C(C)(C)C)cc2NC(=O)NCc2cc(F)ccc2Oc2ccc3c(cnn3CCO)c2)cc1`, the Potency is 18.6 µM (active).
`CCCN(CCC)C(=O)C1=Cc2ccc(-c3ccc(C(=O)N4CCCC4)cc3)cc2N=C(N)C1`: the Potency is 18.6 µM (active).
Take `CC(C)Oc1ccc(C(=O)N[C@H](CNC(=O)CN(C)C)Cc2ccc(-c3cn4cccc([C@H](C)O)c4n3)cc2)cc1Cl`: the Potency is 0.263 µM (active).
Turning to `C[C@]12CCCN1CC1=NNC(=O)c3cc(F)cc4[nH]c2c1c34`, the Potency was 18.6 µM (active).
On to `COc1cc(N2CCN(C)CC2)ccc1Nc1ncc2c(n1)N(C)c1ccccc1C(=O)N2`, for which the Potency was 26.3 µM (active).
Consider `CCN(CC)C(=S)SSC(=S)N(CC)CC`, for which the Potency was 0.296 µM (active).
In the case of `NC(=O)C1=C(O)[C@@]2(O)C(=O)C3=C(O)c4c(O)cccc4C[C@H]3C[C@H]2CC1=O`, the Potency is 7.42 µM (active).
For `O=S(=O)(Nc1ccc(-c2cccnc2)c2cccnc12)c1cccc(C(F)(F)F)c1`, the Potency is 5.9 µM (active).
With `CC(C)n1cc(-c2ccc3c(c2)N(C)CC3)c2c(NS(=O)(=O)c3ccn(C)n3)ccnc21`, the “viability (% of control)” value is 103% (inactive).
Consider `CCOC(=O)N[C@@H]1CC[C@@H]2[C@@H](C1)C[C@H]1C(=O)O[C@H](C)[C@H]1[C@H]2/C=C/c1ccc(-c2cccc(F)c2)cn1`, for which the “viability (% of control)” value is 97.6% (inactive).

Another assay is described as follows: BET inhibitor-based combinations targeting novel dependencies in MECOM-rearranged (r) AML: AML-194 cell line (AID 2202237; further: nearly all actives have a fitted effect of over 40% in size;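 on viability (% of control): plate controls were vehicle wells for no effect and wells without cells for full effect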). To be noted: AML-194 (MECOM-r AML) viability, CellTiter-Glo, 48 h; series mostly up to 46 µM; viability (% of control): at the top concentration. A digest of the protocol: as §1
In general terms: Cellular ATP, detected with luciferase, serves as a proxy for viable cell number.
With `CN(C)CCOc1ccc(-c2nc(-c3ccc4c(c3)CC/C4=N\O)c(-c3ccncc3)[nH]2)cc1`, the Potency is 20.9 µM (active).
For `COc1ccc(-c2oc3ncnc(N)c3c2-c2ccc(NC(=O)Nc3cc(C(F)(F)F)ccc3F)cc2)cc1`, the Potency is 7.42 µM (active).
On to `OC1CCC(Oc2cccc3cnc(Nc4ccc5nc[nH]c5c4)nc23)CC1` (configuration not stated), for which the Potency is 1.32 µM (active).
As to `C=CCN(/C=C1\C(=O)O[C@@H](COC)[C@]2(C)C1=C(O)C(=O)C1=C2[C@@H](OC(C)=O)C[C@]2(C)C(=O)CC[C@H]12)CC=C`, the Potency was 18.6 µM (active).
Turning to `N#Cc1ccc(-c2c(-c3ncn[nH]3)sc(N3CCOCC3)c2C#N)c(F)c1`, the Potency was 3.32 µM (active).
On to `c1ccc(-c2cc(CCC3CCNCC3)c3ccccc3n2)cc1`, for which the Potency is 26.3 µM (active).
Same read-out and setting: under `COc1cc(C(=O)NC(N)=Nc2ccc(C)c(NC(=O)c3ccc(-c4ccccc4)cc3)c2)cc(OC)c1OC` stands 23.5 µM (active); under `COC(=O)Nc1nc2ccc(S(=O)c3ccccc3)cc2[nH]1` (configuration not stated), 7.42 µM (active).
`CC(=O)Nc1ccc(O)cc1`: the “viability (% of control)” value was 95.9% (inactive).
For the compound `CN1C/C=C/CCOc2cccc(c2)-c2ccnc(n2)Nc2cccc(c2)C1`, the Potency was 0.372 µM (active).
With `CN1CCN(Cc2ccc(Nc3ncc(Cl)c(Nc4ccccc4S(=O)(=O)N(C)C)n3)cc2)CC1`, the Potency is 0.215 µM (active).
As for `CCC(=O)N1CCOc2c(cc(-c3cc(OC)cc(OC)c3)cc2C(=O)N[C@H]2CCCN(C)C2)C1`, the Potency is 18.6 µM (active).
As for `CN1CCCN(C(=O)c2cccc(-c3ccc(/C=C4/C(=O)Nc5ccc(Cl)cc54)o3)c2)CC1`, the Potency is 1.86 µM (active).
Turning to `O=C(Nc1ncc(SCCN2CCCC2)s1)[C@]1(c2ccc(S(=O)(=O)C3CC3)cc2)C[C@H]1C1CCCCC1`, the Potency was 16.6 µM (active).
Consider `C[C@@H]1Cc2c([nH]c3ccccc23)[C@@H](c2c(F)cc(/C=C/C(=O)O)cc2F)N1CC(C)(C)F`, for which the “viability (% of control)” value was 87.8% (inactive).
In the case of `Cc1cc2cc(Oc3ccnc(Nc4cccc(CS(=O)(=O)NCCN(C)C)c4)n3)ccc2[nH]1`, the Potency was 16.6 µM (active).
Consider `Cc1ccc(-n2nc(C(C)(C)C)cc2NC(=O)NCc2cc(F)ccc2Oc2ccc3c(cnn3CCO)c2)cc1`, for which the Potency is 16.6 µM (active).
Regarding `CCCN(CCC)C(=O)C1=Cc2ccc(-c3ccc(C(=O)N4CCCC4)cc3)cc2N=C(N)C1`, the Potency was 26.3 µM (active).
As for `CC(C)Oc1ccc(C(=O)N[C@H](CNC(=O)CN(C)C)Cc2ccc(-c3cn4cccc([C@H](C)O)c4n3)cc2)cc1Cl`, the Potency was 0.332 µM (active).
As to `CC(=O)N1CCC(Nc2cc(C(=O)NC[C@H](O)CN3CCc4ccccc4C3)ncn2)CC1`, the “viability (% of control)” value is 104% (inactive).
On to `CCN(CC)C(=S)SSC(=S)N(CC)CC`, for which the Potency was 0.296 µM (active).
As to `NC(=O)C1=C(O)[C@@]2(O)C(=O)C3=C(O)c4c(O)cccc4C[C@H]3C[C@H]2CC1=O`, the Potency was 10.5 µM (active).
Take `O=S(=O)(Nc1ccc(-c2cccnc2)c2cccnc12)c1cccc(C(F)(F)F)c1`: the Potency was 7.42 µM (active).
`CC(C)n1cc(-c2ccc3c(c2)N(C)CC3)c2c(NS(=O)(=O)c3ccn(C)n3)ccnc21`: the “viability (% of control)” value is 115% (inactive).
